Bioassay records as filed in PubChem BioAssay.
D1 antagonist: Antagonist of Human D 1 Dopamine Receptor: qHTS; D(1A) dopamine receptor (Homo sapiens), P21728; 360,000 compounds, 3.2% hits; HEK293 TREx D1 cells, calcium flux, dopamine EC80; active compounds read low; activity change, negative = inhibition, % at 10 µM; in the data active = activity change below about -30%
Target sequence (P21728 whole entry, looked up): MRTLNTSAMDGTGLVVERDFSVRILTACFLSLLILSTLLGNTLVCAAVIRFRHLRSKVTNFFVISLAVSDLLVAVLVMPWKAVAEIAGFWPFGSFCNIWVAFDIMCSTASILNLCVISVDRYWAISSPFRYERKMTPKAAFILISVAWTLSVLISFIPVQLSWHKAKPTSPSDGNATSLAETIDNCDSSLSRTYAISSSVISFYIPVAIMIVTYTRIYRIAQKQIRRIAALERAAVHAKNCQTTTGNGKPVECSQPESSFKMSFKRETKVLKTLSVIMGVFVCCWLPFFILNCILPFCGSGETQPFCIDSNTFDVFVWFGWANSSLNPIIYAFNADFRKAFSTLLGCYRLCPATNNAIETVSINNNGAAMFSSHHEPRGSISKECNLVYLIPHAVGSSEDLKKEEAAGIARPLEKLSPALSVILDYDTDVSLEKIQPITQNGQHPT
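Tetracycline-induced HEK293 T-REx cells with force-coupled D1 receptor were loaded with a no-wash calcium dye. Compound was added after a 10 s baseline and read kinetically for 180 s; EC80 dopamine was then added and calcium flux followed another 180 s.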
D1 PAM: Potentiators of Human D1 Dopamine Receptor: qHTS. HEK293 TREx D1 cells, calcium flux, dopamine EC20 potentiation. AID 504651, 2011. 360,000 compounds, 0.036% hits. potentiation, % at 10 µM; in the data active = potentiation above about 30%
D3 antag: qHTS of D3 Dopamine Receptor Antagonist: qHTS; D(3) dopamine receptor (Homo sapiens), P35462; D3R cells, DiscoveRx beta-arrestin luminescence, antagonist mode; active compounds read low; max response, negative = inhibition, %; 360,000 compounds, 2.5% hits; AID 652054, 2013; in the data active = max response below about -50%; inconclusive = no clear call, values can overlap the other calls
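Cells expressing the human receptor were seeded at 1500 cells/well, incubated overnight at 37 degrees C in 5% CO2, then exposed to library compounds with dopamine controls for 90 minutes at 37 degrees C before luminescent detection.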
D3 ag: qHTS of D3 Dopamine Receptor Agonist: qHTS; D(3) dopamine receptor (Homo sapiens), P35462; D3R DiscoveRx beta-arrestin cells, luminescence, 90 min; max activation, %; 410,000 compounds, 0.58% hits; AID 652048, 2013; in the data active = max activation above about 30%
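Agonist mode: compounds and dopamine controls were applied to plated cells for 90 min at 37 degrees C after an overnight attachment at 1500 cells/well. Luminescent read-out followed 30 - 60 minutes at room temperature with DiscoveRx detection reagent.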
D1 agonist: Allosteric Agonists of the Human D1 Dopamine Receptor: qHTS | HEK293 T-REx D1 cells, calcium flux, agonist mode | activation, % at 2 µM | 360,000 compounds, 1% hits; in the data active = activation above about 30%
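Agonism was scored from calcium flux recorded over 180 s (1 read/s) after pintool compound addition, following a 10-cycle baseline. Cells were inducible force-coupled HEK293 TREx D1, plated overnight at 30 C and loaded with no-wash calcium dye.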
Of the large screens only hits and unclear results are named; the others gave an inactive call; ! = a repeat was not active. The list is not random: actives were taken first. Their share in the collection is about 6.1%.

Cc1cc(C)c(-n2nnnc2SCC(=O)c2cc3ccccc3o2)c(C)c1	none
O=C(NCCc1ccccc1)c1cnn(-c2ccc(F)cc2)c1-n1cccc1	none (no result: D3 antag)
Oc1ccc(N=Nc2cccc(Cl)c2)cc1C=Nc1ccc(N2CCOCC2)cc1	D3 antag -76
COc1ccc(OC)c(Nc2c3c(nc4ccccc24)CCC3)c1	none
CCN1C(=S)N[C@@H](CCc2ccccc2)C(C(=O)OC)=C1C	D1 antagonist -31!
O=C(C1=C[C@H](c2ccccc2)C[C@H](OCc2ccc(CO)cc2)O1)N1CCN(Cc2ccccc2)CC1	D3 antag -50
CCCN(CCC)CCNC(=O)CCC(=O)Nc1ccc2nc(N3CCOCC3)cc(C)c2c1	D3 antag -66
O=C(c1cccc([N+](=O)[O-])c1)N1CCN(Cc2ccc3c(c2)OCO3)CC1	D1 antagonist -30
Cc1cccc(N(CC(=O)Nc2ccccc2C(F)(F)F)S(=O)(=O)c2ccccc2)c1C	none (no result: D3 antag)
CSc1ccc(C2=CC(=O)C[C@H](c3ccc(Cl)cc3)C2)cc1	none
CCOC(=O)/C(=C/c1ccc(OC(=O)c2ccccc2)cc1)C(C)=O	none
Cc1ccc(CN2C(=O)N/C(=C\c3ccc(N4CCOCC4)cc3)C2=O)cc1	none
Cc1ccc(-c2ocnc2C(=O)N2CCOCC2)cc1	none
CCN(CC)c1ccc(C(=O)N2CCC(c3c[nH]c4ccccc34)(c3c[nH]c4ccccc34)CC2)cc1	none (no result: D3 antag)
CCOc1ccc(OCC(O)CN2CCc3ccccc3C2)cc1 (centres undefined)	D3 antag -98.0
CCC(=O)N1CCCc2cc(S(=O)(=O)N3CCC(C(=O)Nc4ccc(F)c(F)c4)CC3)ccc21	D1 antagonist -32.4 (no result: D3 antag)
Cc1cccc(NC(=O)c2ccccc2SCc2ccc(F)cc2)n1	D1 antagonist -34
Cc1ccc2c(c1)C(=O)C(=O)N2CCCOc1ccccc1	D3 antag -50
Cc1ccc(S(=O)(=O)N2CCCOC2CNC(=O)C(=O)NCCc2c[nH]c3ccccc23)cc1 (centres undefined)	D1 antagonist -35.8
C=C(C)Cn1c(SCC(=O)N/N=C/c2cccc(O)c2)nc2ccccc2c1=O	D1 antagonist -34.8
O=C1CC(=C(c2ccccc2)c2ccccc2)C(=O)N1CCCN1CCN(c2cccc(Cl)c2)CC1	D3 antag inconclusive
CCNC(=O)c1ccc(NS(=O)(=O)c2ccc3[nH]c(=O)[nH]c3c2)cc1	D1 antagonist -40.6
O=C(NCc1ccncc1)C(=O)C1C(=O)Nc2ccccc21 (centres undefined)	none
O=C(CN1CCN(Cc2ccccc2Cl)C1=O)NCCc1ccc(Cl)cc1	D1 antagonist -33 (no result: D3 antag)
Cc1ccc2nc(N(Cc3cccnc3)C(=O)CCOc3ccccc3)sc2c1	none (no result: D1 antagonist, D3 antag)
O=C(c1ccco1)N1N=C(c2ccc(Br)cc2)CC1(O)C(F)(F)F (centres undefined)	D1 antagonist -46
Cc1cccc(NC(=O)CN2CCC(C(=O)c3ccc4c(c3)OCCO4)CC2)c1	none
NC(=O)NNc1ncc(C(F)(F)F)cc1Cl	none
CCc1ccc2oc(-c3ccc(NC(=O)c4cccc(Cl)c4Cl)cc3)nc2c1	none (no result: D3 antag)
CCCCCn1c(=N)n(CC(O)COc2cccc(C)c2)c2ccccc21 (centres undefined)	D1 agonist 59 (no result: D3 antag)
Cc1cc2oc(=O)ccc2cc1[N+](=O)[O-]	none
Oc1c(Cl)cc(Cl)cc1/C=N/Nc1ncc(Br)cn1	D3 antag -107
O=C(COc1ccc(F)cc1)Nc1c(C(=O)N2CCC(N3CCCCC3)CC2)oc2ccccc12	D1 antagonist -35
O=C(Nc1ccc(Cl)cc1)c1csc(-c2ccccc2)n1	none
O=C1CC(=O)N(CCNc2ncc(C(F)(F)F)cc2Cl)C(=O)N1	none
CS(=O)(=O)c1ccc(Cl)c(NC(=O)C2CCN(S(=O)(=O)c3cccs3)CC2)c1	none
COc1ccc(-c2csc(N(CCCN(C)C)C(=O)c3ccccc3C)n2)cc1	D1 antagonist -54.1, D1 agonist 33.4
C=CCn1c(SCc2ccccc2Cl)nnc1-c1sc2nc(C)cc(C)c2c1N	none
O=C(Cn1c(SCC(=O)Nc2ccc(F)cc2)nc2ccccc21)NCc1ccc(F)cc1	none (no result: D3 antag)
O=C(O)CN1C(=O)/C(=C\c2ccccc2OCc2ccc(Cl)cc2Cl)SC1=S	D1 agonist 35
CCC(=O)N1CCCc2cc(S(=O)(=O)N3CCC(C(=O)Nc4ccc(C#N)cc4)CC3)ccc21	D1 antagonist -59.3 (no result: D3 antag)
O=C(NN1C(=O)C2C3C=CC(O3)C2C1=O)c1cccc(O)c1 (centres undefined)	D1 antagonist -80.3
C[C@@H](NC(=O)c1nc[nH]c1C(=O)N[C@@H](Cc1ccccc1)C(=O)OC(C)(C)C)c1ccccc1	none
Cc1cc(NC(=O)CCS(=O)(=O)c2nc(-c3ccccc3)cc(C(F)(F)F)n2)no1	none
O=C(COC(=O)c1cccc(S(=O)(=O)N2CCc3ccccc32)c1)Nc1ncc(C(F)(F)F)cc1Cl	D3 antag -57
Cc1[nH]c2ccccc2c1/C=N/NC(=O)CCC(=O)Nc1ccccc1	D1 antagonist -48
CCOc1ccc2[nH]c(=O)c(CN(CCN3CCCC3)C(=S)Nc3ccccc3OC)cc2c1	none
Cc1ccc(C)c(S(=O)(=O)N2CCN(C(=O)CSc3ccccc3)CC2)c1	D1 antagonist -40.5
O=C(Nc1nnc(-c2ccc(Cl)cc2)o1)c1nc2ccccc2s1	D3 antag -74
Cc1ccc(CN(C)C(=O)COC(=O)CSc2ccc([N+](=O)[O-])cc2)cc1	none
Cc1noc(C)c1S(=O)(=O)N(CC(=O)Nc1ccc(F)cc1F)c1ccc(C(C)C)cc1	none (no result: D3 antag)
COC(=O)[C@]12CCCCC=C1N(Cc1ccccc1)C(=O)[C@H](CC(=O)NCCC(C)C)C2	none (no result: D1 antagonist, D1 PAM, D1 agonist)
CC(C)CN1C2CCCC1CC(NC(=O)c1ccc([N+](=O)[O-])cc1)C2 (centres undefined)	D1 antagonist -48.1
